Compound activity deposited in PubChem BioAssay by Center for Chemical Genomics, University of Michigan.
Dicer processing = human Dicer pre-microRNA cleavage inhibition; Q9UPY3; cat-ELCCA pre-miR-21 Dicer processing, chemiluminescence; active compounds read high; z-score at 25 µM; 47,000 tested, 6% active; in the data active means z-score above about 3, passing the limit was not always enough;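 further: plate controls were vehicle for no effect and no enzyme for full effect; higher signal means more uncleaved substrate so more Dicer inhibition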
Active calls of the source: *. Many of the other results were omitted from the sample, so hits are more common in it than they were.

SMILES	Dicer processing
CCOC1O[C@H]([C@@H](COCc2ccccc2)OCc2ccccc2)[C@H](OCc2ccccc2)[C@H]1O (stereo not given in full)	0.19
Cc1ccc(C(=O)CSc2n[nH]c(-c3ccco3)n2)c(C)c1	-0.59
Clc1ccc(-c2nc3cc(CN4CCCCC4)ccc3o2)cc1	4.3*
Cc1cc(C)c2c(c1)-c1cc(C)nn1C(c1cccs1)N2 (stereo not given)	-1.9
CCSc1nnc2c(n1)OC(CC)=Nc1ccccc1-2	-1.2
Nc1nc(SCC(=O)NCCCO)nc2sc3c(c12)CCCC3	0.12
O=C(Cn1nc(-c2ccc(Cl)cc2)c2ccccc2c1=O)c1ccccc1	-0.85
C=CCOC(=O)c1sc(N2C(=O)c3oc4ccc(C)cc4c(=O)c3C2c2ccc(O)cc2)nc1C (stereo not given)	3.3*
CCOC(=O)Nc1ccccc1C(=O)OC	5.4*
COc1ccc2[nH]c(C)c(CN3CCC(C)CC3)c(=O)c2c1	3.5*
COc1ccc(-c2nnc3c4ccccc4c(C)nn23)cc1S(=O)(=O)N(C)C1CCCCC1	0.88
Cc1nnc2c(Oc3cccc4ccccc34)nc3ccccc3n12	-1.1
CC1=CC(C)(C)N(C(=O)Nc2ccccc2)c2ccccc21	3.5*
COc1ccc(C2Nn3c(nnc3-c3ccccc3)SC2C(=O)N2CCCC2)cc1 (stereo not given)	-0.3
COc1cccc(-c2nc(-c3ccc(-c4ccc(C)cc4)nc3OC)no2)c1	0.58
CCCCn1c(Oc2ccc(F)cc2)nc2c1c(=O)n(C)c(=O)n2C	2.7
c1ccc(-c2nc3c4c5c(sc4ncn3n2)CCCC5)cc1	1.2
C=CCOc1ccc(C2CC(=O)Nc3nc(N)[nH]c(=O)c32)cc1 (stereo not given)	-0.85
Cc1nnsc1-c1nc2cccc(C)c2c(=O)o1	3.4*
CCc1cc2c(=O)c(-c3nc4ccccc4[nH]3)coc2c(CN(CC)CC)c1O	0.96
N#CCC(=O)NNC(=S)Nc1ccc(Cl)c(Cl)c1	-0.46
COc1ccccc1C1N=C(N)Nc2nc3ccccc3n21 (stereo not given)	34*
FC(F)(F)c1cnc(SCc2c(Cl)cccc2Cl)c(Cl)c1	0.05
O=C(Nc1ccc(Cl)cc1OC(F)(F)F)c1cccc(C(F)(F)F)c1	0
Cc1cc(Br)ccc1NC(=O)C1Sc2nnc(C)n2NC1c1ccccc1 (stereo not given)	0.34
SMILES	Dicer processing
Nc1nc(SCC(=O)NCCN2CCOCC2)nc2sc3c(c12)CCCC3	0.61
CCSc1nnc2c(n1)OC(c1ccc(O)c(OC)c1)Nc1ccccc1-2 (stereo not given)	1.3
COC(=O)C1=C(C)NC(C)=C(C(=O)OC(C)C)C1c1cccc2nonc12 (stereo not given)	-0.72
Nc1nonc1-c1nc2ccccc2n1CC(=O)Nc1ccc(F)cc1	-1
CCc1ccc(CN(C(=O)c2oc3ccccc3c2C)C2CCS(=O)(=O)C2)cc1 (stereo not given)	3.6*
O=C1NCCCCC1NS(=O)(=O)c1cccs1 (stereo not given)	-0.93
CC1CN(c2nc3c(Cl)cc(Cl)cc3s2)CC(C)O1 (stereo not given)	-0.86
CC(C)(C)NC(=O)c1cc2n(n1)C(C(F)(F)F)CC(c1ccco1)N2 (stereo not given)	-0.06
C#CCN1C(=O)C(O)(CC(=O)c2cc(C)ccc2C)c2ccccc21 (stereo not given)	1.1
O=C(O)CCC(=O)Nc1cc2c(cc1Br)OCCO2	0.22
CC(C)n1cc(-c2nc(-c3ccc(Cl)cc3)cs2)c(=O)n(Cc2ccccc2)c1=O	-0.66
CCOC(=O)c1c(NC(=O)COC(=O)CN2C(=O)C(=O)c3ccccc32)sc2c1CCCC2	0.72
O=C(c1cc2n(n1)C(C(F)(F)F)CC(c1ccc(Br)cc1)N2)N1CCCCC1 (stereo not given)	1.2
Cc1ccc(C2Nn3c(C)nnc3SC2C(=O)Nc2ccc(C)cc2Br)cc1 (stereo not given)	0.22
Cc1ccc(S(=O)(=O)NNc2ncnc3c(C)csc23)cc1	-0.24
CCN(CC)CCOC(=O)c1ccc(N[C@@H]2O[C@H](CO)[C@@H](O)[C@H](O)[C@H]2O)cc1	-1.3
COc1ccc(CN(Cc2ccc(OC)cc2)C(=O)Nc2ccc(Cl)cc2)cc1	-0.18
Cc1cc(=O)[nH]c(SCC(=O)C(C)(C)C)n1	0.9
CCOC(=O)NC(=O)c1cn(Cc2ccco2)c(=O)[nH]c1=O	-0.32
CCOC(=O)c1c(C)nn(-c2ncccc2NC(=S)NC(=O)c2ccccc2)c1C	-0.72
Cn1c(CSCc2nc(-c3ccccc3)cs2)nnc1SCC(=O)Nc1ccccc1	-2.5
N#Cc1c(=O)c2ccccc2n2ccccc12	-1.8
CCOC(=O)c1cnc(C(F)(F)F)nc1N/N=C/c1ccc(Cl)cc1	-1.9
CCOC(=O)CN(C(=O)COc1nc(-c2ccccc2)cc(C)c1C#N)c1ccc(C)cc1	-3.2
CCCc1n(CC)c2ccccc2[n+]1CC(O)COc1ccccc1 (stereo not given)	-0.03
SMILES	Dicer processing
COC(=O)c1ccc(C2C(C(=O)OC3CCCCC3)=C(C)NC3=C2C(=O)CCC3)cc1 (stereo not given)	0
OC[C@H](O)[C@H](O)[C@@H](O)[C@@H](O)C1NCCS1 (stereo not given in full)	-1.1
CC1(C)CC(N2CCCCC2)=CC(=S)S1	0.21
CC1=C(C(=O)OCC(C)C)C(c2ccc(N(C)C)cc2)C2=C(CC(c3ccccc3)CC2=O)N1 (stereo not given)	3.6*
Cc1nc(S(=O)(=O)Nc2ccc(S(=O)(=O)N3CCOCC3)cc2)cn1C	0.11
CCCCOc1ccc(N2C(=O)C3CC(C)=C(C)CC3C2=O)cc1 (stereo not given)	0.63
CCCCSC1=C(C#N)C(=O)NC(c2ccc(OC)c(OC)c2)S1 (stereo not given)	3.4*
O=[N+]([O-])c1cccc(Cl)c1Oc1ccc(S(=O)(=O)Oc2ccc(Cl)cc2)cc1	-0.53
Cc1cc(Nc2ccccc2)c2ccccc2n1	1.5
Cn1c(N/N=C/c2ccncc2)nc2c1c(=O)n(Cc1ccccc1)c(=O)n2C	0.04
O=C1NN(c2ccccc2)C(=S)Nc2ccccc21	-0.28
Cc1cc(N=Cc2ccccc2O)no1	4.5*
C=CCNC(=S)NNC(=O)c1ccc(S(=O)(=O)N(CCC)CCC)cc1	-0.28
CS(=O)(=NC(=O)Nc1ccc(Cl)cc1)c1ccccc1 (stereo not given)	-1.3
NS(=O)(=O)c1ccc(-n2nc(C(F)(F)F)cc2-c2cccs2)cc1	7
O=C(NC1=NCCS1)c1cccs1	-1.1
COc1ccc(C(Nc2cccc(C)n2)c2ccc3cccnc3c2O)cc1 (stereo not given)	9.1*
O=C(Oc1cccc2cccnc12)c1ccccc1	-0.08
Cc1cc(C)nc(SCC(=O)c2ccc(O)cc2O)n1	0.35
O=C(C1Cc2ccccc2C1)N1CCOCC1	7.3*
CC1CCN(C(=O)c2nn3c(c2Cl)NC(c2ccco2)CC3C(F)(F)F)CC1 (stereo not given)	4*
COc1ccc(OC)c(C(=O)CC2(O)C(=O)N(Cc3ccccc3)c3ccc(Br)cc32)c1 (stereo not given)	2.5
COC(=O)c1cc(OC)c(OC)cc1NC(=O)N1c2ccccc2Sc2ccccc21	1.2
CSc1sc(NC(=O)Nc2cccc(C(F)(F)F)c2)cc1S(=O)(=O)C(C)C	3.3*
O=C(NCc1sccc1COc1ccc(Cl)cc1)Nc1ccccc1F	4.5*
SMILES	Dicer processing
O=c1cc(-c2ccccc2)nc(SCc2ccccc2Cl)[nH]1	0.68
CC(C)CNC(=S)NCc1ccco1	-0.57
Cc1oc(-c2ccc(Cl)cc2)cc1C(=O)/C(C#N)=C/Nc1ccc(Cl)cn1	-0.16
Cc1ccnc(NC(c2cccc(F)c2)c2ccc3ccc(C)nc3c2O)c1 (stereo not given)	6.1*
COc1cc2c(cc1OC)C(=O)NCC2	0.66
CCCCc1c(C)nc(SC)[nH]c1=O	5.3*
